Source: PubChem BioAssay (National Center for Advancing Translational Sciences (NCATS))
HT1080 IDH1KD tx: HT-1080 IDH1 knockdown cell toxicity (counter line) | HT-1080 IDH1 knockdown viability, ATP luminescence, 48 h | Potency, µM (titrated, usually from 46.1 µM), inactives show at the highest dose activity, negative = toxicity, most hits filed as cytotoxic | actives 2% (n = 360,000) | AID 686971;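 also: 0% = DMSO wells and -100% = cell-free medium wells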
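CellTiter-Glo luminescence after 48 h compound exposure at 37 degrees C of IDH1-knockdown HT-1080 cells in 5% FBS RPMI. %Activity scaled between DMSO wells and cell-free media wells, with curves fitted and assigned curve classes.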
DT40 TDP1 no CPT: qHTS for Inhibitors of human tyrosyl-DNA phosphodiesterase 1 (TDP1): qHTS in cells in absence of CPT | AID 686978, 2013 | DT40 Tdp1-/- hTDP1 cells, no CPT, ATP luminescence, 48 h | Potency, µM (titrated, usually from 46.2 µM), for the others: at the highest dose activity change, negative = growth inhibition, hits mostly inhibitors | actives 15% (n = 420,000); also: nearly all actives have a fitted effect of over 55% in size
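Compound effects on proliferation are scored in DT40 Tdp1-/-;hTDP1 cells in the absence of CPT. ATP levels (CellTiter-Glo luminescence) are recorded after a ≥48 hr, 37 °C incubation.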
HT1080-NT tox: kills 2HG-producing HT-1080-NT fibrosarcoma cells; actives 1.6% (n = 360,000); Potency, µM (doses to about 46.1 µM), for inactives: top-dose activity, negative = less viability, most hits filed as cytotoxic; AID 686970; HT-1080-NT fibrosarcoma viability, CellTiter-Glo ATP luminescence, 48 h;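 also: NT is the 2HG producing partner of a matched IDH1 knockdown line; 0% = DMSO-treated cells and -100% = media-only wells without cells; nearly all actives have a fitted effect of over 55% in size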
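HT-1080-NT; 750 cells/well; 5% FBS RPMI; 48 h compound, 37 degrees C; CellTiter-Glo luminescence; curve fitting and curve-class assignment.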
KB-3-1 tox: KB-3-1 parental cell cytotoxicity; actives 1.4% (n = 400,000); KB-3-1 viability, CellTiter-Glo ATP luminescence, 72 h; AID 1347075; Potency, µM (series often up to 46.1 µM), actives largely listed as cytotoxic; also: nearly all actives have a fitted effect of over 60% in size
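Cells are dispensed, compounds pinned in, plates held at 37 °C for 72 h, then CellTiter-Glo is added and luminescence read after 10 minutes. Cell line: parental KB-3-1 in phenol-red-free DMEM, 10% FBS.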
TDP1 cell CPT: DT40-hTDP1 cell growth loss with CPT; chicken DT40 Tdp1-/-;hTDP1 cells + 20 nM CPT, ATP luminescence, 48 h; Potency, µM (titrated, usually from 46.2 µM), for inactives: top-dose activity change, negative = growth inhibition, hits mostly inhibitors; actives 12% (n = 420,000); also: nearly all actives have a fitted effect of over 55% in size
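Chicken DT40 Tdp1-/- cells complemented with human TDP1, 400 cells/well, exposed to compounds plus 20 nM camptothecin for at least 48 h at 37 C; viability read as ATP content by CellTiter-Glo luminescence.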
KB-V1 cytotox: KB-V1 MDR subline cytotoxicity | actives 3.4% (n = 400,000) | AID 1347076 | Potency, µM (series often up to 46.1 µM), actives largely listed as cytotoxic | KB-V1 MDR cells viability, CellTiter-Glo, 72 h; also: nearly all actives have a fitted effect of over 60% in size
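KB-V1 cells (P-gp-expressing MDR subline of KB-3-1) in phenol-red-free DMEM with 10% FBS were exposed to library compounds over a concentration series for 72 h at 37 degrees C. Viability read by CellTiter-Glo luminescence; concentration-effect curves fitted after normalization.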
An asterisk follows results filed as active; i = inactive; ? = inconclusive; nt = not tested or not shown; ! = a repeat was not active; [ ] = dose if it differs, or a comment. Sampled rows, rich in hits. Any-hit rate of the full collection: about 19%. Calls follow the shape of the dose curve; as a rule, active = well fitted curve in the direction sought with a large enough effect; inconclusive = small, poorly fitted or top-dose-only effect, or another doubt; inactive = no such curve, though single readings can be large; an effect the other way counts as inactive or inconclusive. Unless noted, % is scaled to controls: 0 for no effect and ±100 for the full control effect; potency is read from the fitted curve at half-maximal effect.

SMILES	HT1080 IDH1KD tx	DT40 TDP1 no CPT	HT1080-NT tox	KB-3-1 tox	TDP1 cell CPT	KB-V1 cytotox
CCCCCCSc1ccc(-c2nc3ccc(Cl)cn3c2NC2CCCCC2)cc1	11%	?	19%	i	26µM*	i
CC1CCN(c2ccccc2NC(=O)c2cc([N+](=O)[O-])ccc2N2CCOCC2)CC1	-2%	16µM*	1%	nt	?	nt
CCN(c1ccccc1)S(=O)(=O)c1ccc(C(=O)Nc2ccccn2)cc1	1%	?	-3%	?	21µM*	?
Cc1cc(C)c2oc(-c3ccc(C)c(NC(=O)/C=C/c4ccco4)c3)nc2c1	nt	?	nt	i	?	i
COc1cc2c(cc1OC)C(C)N(C(=O)c1c(-c3ccccc3)noc1C)CC2 (stereo not drawn)	23µM*	13µM*	?	?	18µM*	21µM*
CCCc1nc2ccccc2n2c(-c3ccccc3)c3c(=O)n(C)c(=O)n(C)c3c12	nt	?	nt	nt	13µM*	nt
CCOc1ccc(NC(=O)N2CCN(c3ccc(Cl)c(Cl)c3)CC2)cc1	nt	1.3µM*	nt	nt	?	nt
CCOC(=O)c1c(NC(=O)c2ccc(C)cc2)sc2c1CC(C)(C)OC2	-19%	18µM*	-23%	i	?	i
Cc1cccc2c(=O)cc(C(F)(F)F)[nH]c12	?	?	?	i	?	i
CCCC[C@@H]1CNC(=S)N1CCc1cccc2ccccc12	9%	18µM*	-1%	i	?	i
CCOc1ccc2c(c1)c(=O)c(S(=O)(=O)c1ccc(CC)cc1)cn2Cc1cccc(Cl)c1	nt	-23%	nt	i	-23%	i
Cc1cc(F)ccc1S(=O)(=O)N(C(=O)c1ccncc1)c1ccc(OC(=O)c2ccncc2)cc1	-9%	15µM*	-6%	i	23µM*	i
CN1CCN(C(=O)CN2C(=O)NC(C)(c3ccc4ccccc4c3)C2=O)CC1 (stereo not drawn)	3%	-2%	0%	i	-4%	i
COc1cccc(/C=C2/CCC(CN(C)C)C2=O)c1 (stereo not drawn)	?	2.3µM*	?	?	2.3µM*	?
CSc1ccc(Cl)c(C(=O)NCCOc2ccccc2)c1	0%	?	-4%	i	-26%	i
Cc1ccc(NCC(=O)N/N=C/c2cc3ccccc3nc2Cl)cc1	-23%	29µM*	?	i	23µM*	i
O=C(OC1CC2CC1[C@H]1CCCCN1C2=O)N1CCN(C(=O)c2ccccc2)CC1 (stereo partly drawn)	?	?	13%	i	2%	?
O=C(O)CCc1cc(I)c(O)c(I)c1	nt	-19%	nt	nt	-25%	nt
COc1ccccc1NC(=O)CN(C)S(=O)(=O)c1cccc2cccnc12	0%	18µM*	3%	i	36%	i
CCOC(=O)C1=C(O)/C(=C/c2cccc(OC)c2O)N=C1C	0%	-17%	-7%	i	?	?
CN1CCN(CC(O)COc2ccc(C34CC5CC(CC(C5)C3)C4)cc2)CC1 (stereo not drawn)	15µM*	13µM*	18µM*	?	?	?
CCN(c1ccc(OC)cc1)S(=O)(=O)c1nnc(NC(=O)CC(C)C)s1	14%	2%	10%	i	-20%	i
Cc1ccccc1Cn1ccc(NC(=O)c2nn3cccnc3c2Cl)n1	11%	?	5%	i	21µM*	i
COc1ccc(OC)c2sc(NC(=O)CCS(=O)(=O)c3ccccc3)nc12	5%	4.6µM*	6%	?	5.2µM*	i
CCC(=O)NCC(c1cccs1)S(=O)(=O)c1ccc(C)cc1 (stereo not drawn)	9%	13%	11%	i	-21%	i
SMILES	HT1080 IDH1KD tx	DT40 TDP1 no CPT	HT1080-NT tox	KB-3-1 tox	TDP1 cell CPT	KB-V1 cytotox
COc1cccc(CN(C)C[C@@H]2OCc3cnnn3CCCC(=O)N([C@@H](C)CO)C[C@H]2C)c1	-1%	-21%	2%	i	2%	i
C[C@@H]1C(=O)O[C@H]2[C@H]1CC[C@@]1(C)C(=O)C=C[C@@](C)(O)[C@H]21	7%	-5%	-1%	i	4%	i
CN(C(=O)c1ccc(NC(=O)Cc2cccc(NC(=O)C3CCCN(C(=O)C4CCCC4)C3)c2)cc1)C1CC1 (stereo not drawn)	0%	?	-1%	i	-26%	i
CC(=O)c1ccc(N2CCN(S(=O)(=O)c3ccc4c(c3)CC(C)N4C(=O)C3CC3)CC2)cc1 (stereo not drawn)	-8%	5.8µM*	-5%	?	4.6µM*	i
COc1ccc(C(=O)NCCCN2CCCC2=O)cc1	6%	-2%	16%	i	-3%	i
OC(c1ccccc1)c1nc(-c2csc3ccccc23)cs1 (stereo not drawn)	2%	-2%	?	i	?	i
CC1(C)OC(=O)C2=C(C[C@@H](CCOCc3ccccc3)O[C@H]2c2ccc(F)cc2)O1	-9%	?	-2%	i	?	?
CCOc1ccccc1N(C(=O)c1snc(C(N)=O)c1N)C(C(=O)NCCC(C)C)c1ccco1 (stereo not drawn)	0%	21µM*	-11%	i	?	13µM*
Cc1ccc(Cc2c(C3CCCCC3)nc3ccc(Cl)cn23)cc1	-22%	?	?	i	?	i
